From PubChem BioAssay AID652015 (National Center for Advancing Translational Sciences (NCATS), 2013)
Records with an inconclusive call do not appear. Active and inactive are the calls of the source. Calls come from the whole dose curve; as a rule, active = well fitted inhibition curve with a large enough effect; inconclusive = small, poorly fitted or top-dose-only effect; inactive = no such curve, though single readings can be large or run the other way.

These compounds were tested against Coelenterazine h 2-monooxygenase (Renilla reniformis) (UniProt P27652) (assay: qHTS Assay for Inhibitors of Sea Pansy Luciferase from the GSK Published Protein Kinase Inhibitor Set). Settings: purified Renilla luciferase, luminescence; series mostly up to 57.5 µM; activity change, negative = inhibition: at the top concentration.
Coelenterazine h 2-monooxygenase (Renilla reniformis), sequence (P27652 whole entry, looked up): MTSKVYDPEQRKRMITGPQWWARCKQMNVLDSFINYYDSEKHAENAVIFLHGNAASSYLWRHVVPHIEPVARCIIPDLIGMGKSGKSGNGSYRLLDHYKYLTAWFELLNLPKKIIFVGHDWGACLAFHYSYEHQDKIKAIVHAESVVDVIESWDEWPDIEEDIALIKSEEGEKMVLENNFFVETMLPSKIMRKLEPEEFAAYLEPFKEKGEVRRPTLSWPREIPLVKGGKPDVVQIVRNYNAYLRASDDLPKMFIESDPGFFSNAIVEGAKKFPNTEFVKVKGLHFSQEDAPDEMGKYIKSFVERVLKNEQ
Procedure, shortened: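 qHTS (roughly 60 uM down to 300 pM) against 1 nM Renilla luciferase, substrate coelenterazine h 5 uM, Tris acetate pH 7.5 buffer with NaCl, Tween-20 and BSA. Luminescence measured after an average 2 min incubation.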

Activity change, negative = inhibition, inactive:
O=C1N=c2ccc(N=Cc3c(O)[nH]c4ccccc34)cc2=N1 21.9%
NS(=O)(=O)c1ccc(Nc2ncc(-c3ccccc3)o2)cc1 12.6%
COc1ccc(-c2cc3c(N)ncnc3o2)cc1 37.2%
O=S1CCN(Cc2ccc(-c3ccc4ncnc(Nc5ccc(OCc6ccccc6)c(F)c5)c4c3)o2)CC1 27%
COc1cc2c(cc1Nc1nc(Nc3ccsc3C(N)=O)c3cc[nH]c3n1)N(C(=O)CN(C)C)CCC2(C)C 25%
Fc1ccc(-c2ncn(C3CCNCC3)c2-c2ccnc(Oc3cccc(F)c3)n2)cc1 26.3%
CCN1CCC(C(=O)Nc2n[nH]c3nnc(-c4cccc(F)c4F)cc23)CC1 10.2%
COC(=O)c1sc(-n2cnc3cc(OC)c(OC)cc32)cc1OCc1ccccc1C(F)(F)F 19.3%
CC1=C(C(=O)Nc2ccc3[nH]ncc3c2)C(c2ccc(Cl)c(Cl)c2)CC(=O)N1 (stereo unspecified) 19.5%
NS(=O)(=O)c1ccc(-c2ccc3c(NC(=O)C4CC4)n[nH]c3c2)cc1 20.8%
CCC(=O)Nc1ccc(C)c(-c2ccc(C(=O)NCC3CC3)cc2)c1 8.23%
CCn1c(-c2nonc2N)nc2ccncc21 12.6%
NC(=O)c1cccc(Nc2nccc(Nc3cccc(F)c3)n2)c1 21.5%
CC(=O)Nc1cccc(C#Cc2cncnc2Nc2ccc(OCc3cccc(F)c3)c(Cl)c2)n1 12.4%
CN(c1ccc(NC(=O)Nc2c(Cl)cccc2Cl)cc1)c1ccnc(Nc2cccc(CS(C)(=O)=O)c2)n1 26.4%
COc1cc2ncn(-c3cc(OC(C)c4ccccc4Cl)c(C(N)=O)s3)c2cc1OC (stereo unspecified) 7.79%
